The structures appear in SMILES notation. Counter-ions that a name gives are not always drawn. ± gives the standard deviation of the averaged measurements.
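Further: viability read as CCK-8 absorbance at 450 nm in cells co-exposed to the GPX4 inhibitor RSL3, relative to a 0.01% DMSO vehicle control.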

The subject of the assay is HT-1080. Put plainly: relative cell viability with RSL3 co-treatment (fraction of control); higher = stronger protection from RSL3-induced ferroptosis (higher viability). Particulars: 10 µM.
`Cc1[nH]nc2ccc(-c3cncc(OC[C@@H](N)Cc4ccccc4)c3)cc12`: the relative cell viability was 0.59 ± 0.02.
Next, `CN(C)CCOc1ccc(-c2nc(-c3ccncc3)c(-c3ccc4c(c3)CC/C4=N\O)[nH]2)cc1`: 0.833 ± 0.1; `COc1cc(Nc2ncc(F)c(Nc3ccc4c(n3)N(COP(=O)(O)O)C(=O)C(C)(C)O4)n2)cc(OC)c1OC` [Fostamatinib (R788)]: 0.6 ± 0.017.
Next, `Nc1ccc(C(=O)Nc2cccc(-c3nc(N4CCOCC4)c4oc5ncccc5c4n3)c2)cn1`: 0.303 ± 0.067; `COc1ccc(COc2cc3oc(=O)c4cc(C(C)O)ccc4c3cc2OC)cc1` (stereo not drawn) [Palomid 529 (P529)]: 0.537 ± 0.2; `COC(=O)Nc1ccc(-c2nc(N3CCOCC3)c3cnn(C4CCN(C(=O)OC)CC4)c3n2)cc1`: 0.547 ± 0.18.
As to `O=C1NC(=O)/C(=C/c2ccc(-c3ccc(F)cc3O)o2)S1`, the relative cell viability amounted to 0.75 ± 0.052.
`COCCOc1ccc2c(c1)ncn2-c1ccc2cccc(N3CCC(N)CC3)c2n1`: the relative cell viability is 0.82 ± 0.056.
With `CN1CCN(c2ccc(-c3ccncc3-c3cc(F)c(O)c(F)c3)cc2)CC1` the figure was 0.48 ± 0.25; with `Cn1cc(/C=C2\C(=O)Nc3cccnc32)c2ccccc21`, 0.927 ± 0.015; with `CSc1cccc(Nc2ncc3cc(-c4c(Cl)cccc4Cl)c(=O)n(C)c3n2)c1`, 0.683 ± 0.1.
With `C[C@@H]1CN(CC(=O)Nc2ccc3c(c2)Cc2cccc(-c4cc(=O)cc(N5CCOCC5)o4)c2S3)C[C@H](C)O1` the figure was 0.46 ± 0.11; with `CCN(CC)CCNC(=O)c1c(C)[nH]c(/C=C2\C(=O)Nc3ccc(F)cc32)c1C` [Sunitinib Malate], 0.543 ± 0.099.
With `O=C(NC[C@H](O)CO)c1ccncc1Nc1ccc(I)cc1F` the figure was 0.803 ± 0.076; with `CO[C@@H](C(=O)N1Cc2[nH]nc(NC(=O)c3ccc(N4CCN(C)CC4)cc3)c2C1)c1ccccc1`, 0.507 ± 0.1; with `C[S+]([O-])c1ccc(-c2nc(-c3ccc(F)cc3)c(-c3ccncc3)[nH]2)cc1` (stereo not drawn), 0.603 ± 0.032.
Consider `CC1(COc2ccc3c(c2)ncn3-c2ccc3cccc(N4CCC(N)CC4)c3n2)COC1`, for which the relative cell viability is 0.683 ± 0.27.
Turning to `Oc1cccc(-c2nc(N3CCOCC3)c3oc4ncccc4c3n2)c1`, the relative cell viability worked out at 0.75 ± 0.044.
Next, `CC(C)(CCCCCC(O)CCCCCC(C)(C)C(=O)O)C(=O)O`: 0.843 ± 0.078; `COc1cc2c(Nc3ccc(NC(=O)c4ccccc4)cc3)ncnc2cc1OCCCN1CCOCC1`: 0.717 ± 0.23.
With `Cn1sc(=O)n(Cc2ccccc2)c1=O` the figure was 0.887 ± 0.11.
With `O=C(Nc1cccc(Cl)c1)Nc1ncc(CCNc2ncnc3ccsc23)s1` [SNS-314 Mesylate] the figure was 0.217 ± 0.015; with `CNC(=O)c1cc(COc2nnc(Nc3ccc(Cl)cc3)c3ccoc23)ccn1` [Telatinib], 0.623 ± 0.057.
In the case of `Cc1cc([C@@H](C)Nc2ccccc2C(=O)O)c2nc(N3CCOCC3)cc(=O)n2c1`, the relative cell viability was found to be 0.593 ± 0.18.
With `CC(C)Nc1cc(-c2c[nH]c(C(=O)N[C@H](CO)c3cccc(Cl)c3)c2)c(Cl)cn1` the figure was 0.753 ± 0.076.
Next, `CCOc1ccn(-c2ccc(F)cc2)c(=O)c1C(=O)Nc1ccc(Oc2ccnc(N)c2Cl)c(F)c1`: 0.51 ± 0.092; `CS(=O)(=O)CCNCc1ccc(-c2ccc3ncnc(Nc4ccc(OCc5cccc(F)c5)c(Cl)c4)c3c2)o1`: 0.673 ± 0.032.
Next, `COc1ccc(S(=O)(=O)N(CCO)c2ccccc2CN(C)C/C=C/c2ccc(Cl)cc2)cc1` [KN-93 Phosphate]: 0.813 ± 0.011; `Cc1cc(C(C)Nc2ccccc2)c2nc(N3CCOCC3)cc(=O)n2c1` (stereo not drawn): 0.627 ± 0.059.
Regarding `CC(C)N(CCC(=O)c1ccc2ccccc2c1)Cc1ccccc1`, the relative cell viability amounted to 0.863 ± 0.12.
Next, `CC(C)(O)CNc1ncc(-c2ccnc(Nc3ccnc(Cl)c3)n2)c(CC2CC2)n1`: 0.503 ± 0.031.
With `Cn1cnc2c(F)c(Nc3ccc(Br)cc3Cl)c(C(=O)NOCCO)cc21` [Selumetinib (AZD6244)] the figure was 0.807 ± 0.015; with `Nc1nccc(Oc2ccc(NC(=O)c3c[nH]cc(-c4ccc(F)cc4)c3=O)cc2F)c1Cl`, 0.57 ± 0.036; with `Cc1c(F)cc(C(=O)NC2CC2)cc1-c1ccc(C(=O)NCC(C)(C)C)cn1`, 0.563 ± 0.12.
On to `CNC(=O)Nc1ccc(-c2nc(N3CC4CCC(C3)O4)c3cnn(C4CCC5(CC4)OCCO5)c3n2)cc1`, for which the relative cell viability came to 0.483 ± 0.14.
With `CCc1cc(Nc2nccc(-c3c(-c4ccc(OC)c(C(=O)Nc5c(F)cccc5F)c4)nc4ccccn34)n2)c(OC)cc1N1CCC(N2CCN(S(C)(=O)=O)CC2)CC1` the figure was 0.55 ± 0.01; with `CCn1c(-c2nonc2N)nc2c(C#CC(C)(C)O)ncc(OC[C@H]3CCCNC3)c21`, 0.563 ± 0.18; with `COc1cc(Nc2ncc(F)c(Nc3ccc4c(n3)NC(=O)C(C)(C)O4)n2)cc(OC)c1OC`, 0.88 ± 0.095.

The values above are taken from the supplement of paper PMC9588786.
